Reference: ChEMBL document CHEMBL1961873, “Compounds: GSK PKIS; Assays: Nanosyn kinase panel” (2012)

Key:
[1] = target: 5'-AMP-activated protein kinase catalytic subunit alpha-2 (Homo sapiens) (UniProt P54646); details: at 1 µM
[2] = target: T1, NUAK family SNF1-like kinase 1 (Homo sapiens) (UniProt O60285); details: at 0.1 µM
T1 sequence (whole entry): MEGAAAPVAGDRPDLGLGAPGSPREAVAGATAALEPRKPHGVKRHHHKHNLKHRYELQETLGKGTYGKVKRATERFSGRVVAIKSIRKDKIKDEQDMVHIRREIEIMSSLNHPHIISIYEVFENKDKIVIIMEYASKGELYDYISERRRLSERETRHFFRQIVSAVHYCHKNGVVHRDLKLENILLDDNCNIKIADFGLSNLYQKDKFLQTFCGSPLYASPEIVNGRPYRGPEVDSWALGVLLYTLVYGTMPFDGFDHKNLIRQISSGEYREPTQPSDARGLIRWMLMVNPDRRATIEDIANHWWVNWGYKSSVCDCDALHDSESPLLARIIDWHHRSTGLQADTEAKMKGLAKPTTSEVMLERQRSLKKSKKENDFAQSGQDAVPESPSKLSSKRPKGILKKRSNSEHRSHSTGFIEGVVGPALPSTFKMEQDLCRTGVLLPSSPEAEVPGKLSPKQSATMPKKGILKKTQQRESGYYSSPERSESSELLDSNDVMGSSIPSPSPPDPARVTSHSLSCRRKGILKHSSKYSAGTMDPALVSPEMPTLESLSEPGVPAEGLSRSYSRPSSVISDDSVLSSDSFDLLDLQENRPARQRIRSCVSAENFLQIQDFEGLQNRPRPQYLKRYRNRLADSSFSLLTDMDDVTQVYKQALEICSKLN

[3] = target: T1, NUAK family SNF1-like kinase 1 (Homo sapiens); details: at 1 µM
[4] = target: T2, Serine/threonine-protein kinase BRSK1 (Homo sapiens) (UniProt Q8TDC3); details: at 0.1 µM
T2 sequence (whole entry): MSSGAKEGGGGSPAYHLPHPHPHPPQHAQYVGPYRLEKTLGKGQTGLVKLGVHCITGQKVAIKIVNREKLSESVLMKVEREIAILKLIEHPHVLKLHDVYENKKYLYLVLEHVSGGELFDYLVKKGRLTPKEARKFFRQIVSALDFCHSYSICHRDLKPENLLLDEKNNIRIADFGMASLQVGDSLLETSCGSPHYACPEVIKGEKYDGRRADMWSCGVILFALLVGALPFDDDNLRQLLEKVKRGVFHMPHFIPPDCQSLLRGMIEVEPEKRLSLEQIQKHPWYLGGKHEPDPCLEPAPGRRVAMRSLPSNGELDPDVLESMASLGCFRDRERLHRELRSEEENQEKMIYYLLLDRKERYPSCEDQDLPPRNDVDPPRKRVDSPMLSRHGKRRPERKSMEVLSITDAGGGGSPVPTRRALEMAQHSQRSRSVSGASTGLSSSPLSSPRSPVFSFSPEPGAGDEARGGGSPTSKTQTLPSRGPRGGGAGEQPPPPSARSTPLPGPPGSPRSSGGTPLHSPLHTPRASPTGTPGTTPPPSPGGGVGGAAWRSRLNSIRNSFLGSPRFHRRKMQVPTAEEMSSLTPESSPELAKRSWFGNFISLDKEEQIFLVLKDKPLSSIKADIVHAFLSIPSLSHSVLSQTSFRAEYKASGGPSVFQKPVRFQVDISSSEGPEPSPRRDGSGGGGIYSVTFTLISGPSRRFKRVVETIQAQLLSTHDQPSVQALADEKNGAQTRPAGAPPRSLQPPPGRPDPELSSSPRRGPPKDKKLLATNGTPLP

[5] = target: T2, Serine/threonine-protein kinase BRSK1 (Homo sapiens); details: at 1 µM
[6] = target: T3, Serine/threonine-protein kinase BRSK2 (Homo sapiens) (UniProt Q8IWQ3); details: at 0.1 µM
T3 sequence (whole entry): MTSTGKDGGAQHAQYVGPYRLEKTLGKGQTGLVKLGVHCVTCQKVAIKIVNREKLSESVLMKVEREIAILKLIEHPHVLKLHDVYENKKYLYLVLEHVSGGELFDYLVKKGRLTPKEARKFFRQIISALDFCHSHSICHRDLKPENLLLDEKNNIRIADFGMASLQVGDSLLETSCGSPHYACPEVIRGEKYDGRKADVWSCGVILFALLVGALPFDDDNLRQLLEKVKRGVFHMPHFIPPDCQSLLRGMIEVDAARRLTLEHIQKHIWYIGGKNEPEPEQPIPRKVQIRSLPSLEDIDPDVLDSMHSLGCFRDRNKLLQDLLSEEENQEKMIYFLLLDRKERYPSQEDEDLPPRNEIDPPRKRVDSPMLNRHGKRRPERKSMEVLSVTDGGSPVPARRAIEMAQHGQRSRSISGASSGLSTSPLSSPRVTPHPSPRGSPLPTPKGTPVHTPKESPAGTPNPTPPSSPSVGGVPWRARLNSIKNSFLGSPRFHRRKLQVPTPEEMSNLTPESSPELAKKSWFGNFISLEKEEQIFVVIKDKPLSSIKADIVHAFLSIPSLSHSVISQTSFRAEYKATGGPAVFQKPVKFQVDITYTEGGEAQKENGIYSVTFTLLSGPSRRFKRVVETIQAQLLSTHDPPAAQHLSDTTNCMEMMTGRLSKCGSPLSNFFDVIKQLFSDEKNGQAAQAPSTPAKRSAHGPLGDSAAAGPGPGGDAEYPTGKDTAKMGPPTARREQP

[7] = target: T3, Serine/threonine-protein kinase BRSK2 (Homo sapiens); details: at 1 µM
[8] = target: Calcium/calmodulin-dependent protein kinase type 1D (Homo sapiens) (UniProt Q8IU85); details: at 0.1 µM
Sequence of Calcium/calmodulin-dependent protein kinase type 1D (Homo sapiens) (Q8IU85 whole entry, looked up): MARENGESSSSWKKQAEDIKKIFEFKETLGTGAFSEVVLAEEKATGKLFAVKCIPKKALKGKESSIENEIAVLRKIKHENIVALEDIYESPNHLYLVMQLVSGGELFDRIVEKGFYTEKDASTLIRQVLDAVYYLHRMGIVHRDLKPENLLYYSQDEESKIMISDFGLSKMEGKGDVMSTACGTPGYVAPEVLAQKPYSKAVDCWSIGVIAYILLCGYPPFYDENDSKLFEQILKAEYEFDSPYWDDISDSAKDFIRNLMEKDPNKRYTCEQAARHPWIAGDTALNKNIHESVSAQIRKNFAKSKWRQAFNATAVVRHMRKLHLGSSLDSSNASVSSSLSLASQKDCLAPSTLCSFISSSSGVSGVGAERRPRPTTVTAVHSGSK

[9] = target: Calcium/calmodulin-dependent protein kinase type 1D (Homo sapiens) (UniProt Q8IU85); details: at 1 µM
[10] = target: Calcium/calmodulin-dependent protein kinase type II subunit alpha (Homo sapiens) (UniProt Q9UQM7); details: at 0.1 µM
Sequence of Calcium/calmodulin-dependent protein kinase type II subunit alpha (Homo sapiens) (Q9UQM7 whole entry): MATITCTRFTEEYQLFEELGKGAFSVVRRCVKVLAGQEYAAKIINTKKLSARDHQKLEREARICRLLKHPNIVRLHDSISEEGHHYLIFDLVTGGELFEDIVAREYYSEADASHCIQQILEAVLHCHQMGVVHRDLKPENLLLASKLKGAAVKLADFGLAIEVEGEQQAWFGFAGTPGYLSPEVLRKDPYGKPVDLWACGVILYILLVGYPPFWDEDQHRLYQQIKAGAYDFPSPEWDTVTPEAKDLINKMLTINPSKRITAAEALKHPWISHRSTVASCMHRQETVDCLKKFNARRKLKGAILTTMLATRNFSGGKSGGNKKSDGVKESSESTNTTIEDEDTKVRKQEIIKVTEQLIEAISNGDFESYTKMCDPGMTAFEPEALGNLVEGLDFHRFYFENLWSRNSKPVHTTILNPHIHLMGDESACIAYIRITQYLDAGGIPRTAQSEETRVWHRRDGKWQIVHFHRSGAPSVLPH

[11] = target: Calcium/calmodulin-dependent protein kinase type II subunit alpha (Homo sapiens) (UniProt Q9UQM7); details: at 1 µM
[12] = target: Calcium/calmodulin-dependent protein kinase type II subunit delta (Homo sapiens) (UniProt Q13557); details: at 0.1 µM
Sequence of Calcium/calmodulin-dependent protein kinase type II subunit delta (Homo sapiens) (Q13557 whole entry): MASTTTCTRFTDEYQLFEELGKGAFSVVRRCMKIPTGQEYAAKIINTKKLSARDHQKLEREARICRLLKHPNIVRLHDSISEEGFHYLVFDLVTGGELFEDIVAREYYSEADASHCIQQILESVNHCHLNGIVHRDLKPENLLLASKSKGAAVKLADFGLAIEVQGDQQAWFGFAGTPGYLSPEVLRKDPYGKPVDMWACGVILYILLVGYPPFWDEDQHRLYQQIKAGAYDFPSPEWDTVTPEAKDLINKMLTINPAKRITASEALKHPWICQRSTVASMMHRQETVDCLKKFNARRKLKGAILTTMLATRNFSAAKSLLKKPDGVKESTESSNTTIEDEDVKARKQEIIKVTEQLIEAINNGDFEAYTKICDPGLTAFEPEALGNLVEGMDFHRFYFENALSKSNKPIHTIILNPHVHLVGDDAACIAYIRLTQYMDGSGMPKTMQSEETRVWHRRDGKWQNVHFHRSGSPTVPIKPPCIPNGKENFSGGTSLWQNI

[13] = target: Calcium/calmodulin-dependent protein kinase type II subunit delta (Homo sapiens) (UniProt Q13557); details: at 1 µM
[14] = target: T4, Calcium/calmodulin-dependent protein kinase type IV (Homo sapiens) (UniProt Q16566); details: at 0.1 µM
T4 sequence (whole entry): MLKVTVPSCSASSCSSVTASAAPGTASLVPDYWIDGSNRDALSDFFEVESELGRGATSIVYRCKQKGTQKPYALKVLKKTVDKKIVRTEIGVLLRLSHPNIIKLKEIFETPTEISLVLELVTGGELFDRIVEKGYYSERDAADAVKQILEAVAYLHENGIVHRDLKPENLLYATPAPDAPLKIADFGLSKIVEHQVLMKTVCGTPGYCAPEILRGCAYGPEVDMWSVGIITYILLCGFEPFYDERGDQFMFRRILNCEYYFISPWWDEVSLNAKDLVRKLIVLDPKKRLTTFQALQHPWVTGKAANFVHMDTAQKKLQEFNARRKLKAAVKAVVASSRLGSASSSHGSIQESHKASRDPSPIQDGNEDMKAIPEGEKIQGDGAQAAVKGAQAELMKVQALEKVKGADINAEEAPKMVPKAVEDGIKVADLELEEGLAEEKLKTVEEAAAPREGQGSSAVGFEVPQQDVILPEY

[15] = target: T4, Calcium/calmodulin-dependent protein kinase type IV (Homo sapiens); details: at 1 µM
[16] = target: T5, Serine/threonine-protein kinase Chk1 (Homo sapiens) (UniProt O14757); details: at 0.1 µM
T5 sequence (whole entry): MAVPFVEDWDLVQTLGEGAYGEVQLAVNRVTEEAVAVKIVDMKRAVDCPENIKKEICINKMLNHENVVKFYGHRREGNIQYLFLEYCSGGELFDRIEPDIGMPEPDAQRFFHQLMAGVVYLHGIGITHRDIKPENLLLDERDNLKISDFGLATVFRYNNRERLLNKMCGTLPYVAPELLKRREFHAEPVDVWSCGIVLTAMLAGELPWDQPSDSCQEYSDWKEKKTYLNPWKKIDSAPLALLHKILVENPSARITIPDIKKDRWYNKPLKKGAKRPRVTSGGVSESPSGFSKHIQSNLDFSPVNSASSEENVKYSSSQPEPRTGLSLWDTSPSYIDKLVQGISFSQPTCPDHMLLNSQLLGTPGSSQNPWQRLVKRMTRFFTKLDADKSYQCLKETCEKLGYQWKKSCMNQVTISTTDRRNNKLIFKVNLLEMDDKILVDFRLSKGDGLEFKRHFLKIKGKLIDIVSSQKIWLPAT

[17] = target: T5, Serine/threonine-protein kinase Chk1 (Homo sapiens); details: at 1 µM
[18] = target: Serine/threonine-protein kinase Chk2 (Homo sapiens) (UniProt O96017); details: at 0.1 µM
Sequence of Serine/threonine-protein kinase Chk2 (Homo sapiens) (O96017 whole entry): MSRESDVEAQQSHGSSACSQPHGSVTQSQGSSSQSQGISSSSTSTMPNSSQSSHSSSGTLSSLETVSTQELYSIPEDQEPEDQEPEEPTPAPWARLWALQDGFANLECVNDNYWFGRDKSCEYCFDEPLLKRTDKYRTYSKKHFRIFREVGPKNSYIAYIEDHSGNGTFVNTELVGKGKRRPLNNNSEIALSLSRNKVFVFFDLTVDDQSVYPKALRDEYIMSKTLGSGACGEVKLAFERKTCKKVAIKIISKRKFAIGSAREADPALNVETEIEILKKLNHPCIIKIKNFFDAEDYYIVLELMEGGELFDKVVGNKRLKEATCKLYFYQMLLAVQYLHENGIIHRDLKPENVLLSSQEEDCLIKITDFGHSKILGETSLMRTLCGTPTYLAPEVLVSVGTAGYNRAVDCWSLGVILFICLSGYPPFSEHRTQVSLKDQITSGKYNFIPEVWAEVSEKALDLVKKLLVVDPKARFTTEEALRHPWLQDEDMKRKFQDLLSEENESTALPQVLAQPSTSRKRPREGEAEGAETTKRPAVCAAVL

[19] = target: Serine/threonine-protein kinase Chk2 (Homo sapiens) (UniProt O96017); details: at 1 µM
[20] = target: Death-associated protein kinase 1 (Homo sapiens) (UniProt P53355); details: at 0.1 µM;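 also: reported figure is the mean inhibition of DAPK1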
Sequence of Death-associated protein kinase 1 (Homo sapiens) (P53355 whole entry, looked up): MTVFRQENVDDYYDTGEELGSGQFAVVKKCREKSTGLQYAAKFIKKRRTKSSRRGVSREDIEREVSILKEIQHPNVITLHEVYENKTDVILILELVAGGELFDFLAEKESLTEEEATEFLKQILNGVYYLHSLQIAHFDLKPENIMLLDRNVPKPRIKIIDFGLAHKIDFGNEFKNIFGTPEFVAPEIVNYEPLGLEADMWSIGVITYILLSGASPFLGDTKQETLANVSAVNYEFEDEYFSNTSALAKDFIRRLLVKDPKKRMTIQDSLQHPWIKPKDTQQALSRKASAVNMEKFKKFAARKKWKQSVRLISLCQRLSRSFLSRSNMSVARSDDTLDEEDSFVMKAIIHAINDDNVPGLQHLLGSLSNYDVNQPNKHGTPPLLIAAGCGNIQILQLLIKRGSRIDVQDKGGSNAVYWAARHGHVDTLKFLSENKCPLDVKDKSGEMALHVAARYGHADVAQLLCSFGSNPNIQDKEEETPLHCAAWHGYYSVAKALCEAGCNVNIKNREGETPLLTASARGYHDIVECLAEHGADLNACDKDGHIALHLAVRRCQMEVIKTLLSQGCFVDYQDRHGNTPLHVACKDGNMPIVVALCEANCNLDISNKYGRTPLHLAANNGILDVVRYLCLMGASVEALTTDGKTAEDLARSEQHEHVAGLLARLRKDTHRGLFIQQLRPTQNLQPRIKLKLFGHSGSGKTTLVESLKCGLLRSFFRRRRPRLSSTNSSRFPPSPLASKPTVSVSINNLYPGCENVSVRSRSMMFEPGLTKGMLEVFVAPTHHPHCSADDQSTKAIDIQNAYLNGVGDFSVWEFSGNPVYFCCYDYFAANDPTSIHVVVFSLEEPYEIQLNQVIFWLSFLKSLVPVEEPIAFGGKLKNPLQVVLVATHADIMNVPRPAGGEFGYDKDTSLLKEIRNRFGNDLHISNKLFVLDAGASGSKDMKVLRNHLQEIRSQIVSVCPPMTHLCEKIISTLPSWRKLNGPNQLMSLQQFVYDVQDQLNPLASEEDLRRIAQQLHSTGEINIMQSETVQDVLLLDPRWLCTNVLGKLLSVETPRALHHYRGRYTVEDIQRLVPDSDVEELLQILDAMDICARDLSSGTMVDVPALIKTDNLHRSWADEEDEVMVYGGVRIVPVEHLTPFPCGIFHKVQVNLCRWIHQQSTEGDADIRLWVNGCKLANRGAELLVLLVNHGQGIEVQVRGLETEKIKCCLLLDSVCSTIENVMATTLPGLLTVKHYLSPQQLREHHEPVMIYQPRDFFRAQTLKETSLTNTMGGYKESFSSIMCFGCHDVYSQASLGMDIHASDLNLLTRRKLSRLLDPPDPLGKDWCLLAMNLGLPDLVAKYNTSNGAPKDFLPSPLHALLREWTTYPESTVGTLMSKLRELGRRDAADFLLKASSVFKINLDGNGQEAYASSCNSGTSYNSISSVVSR

Sequence of 5'-AMP-activated protein kinase catalytic subunit alpha-2 (Homo sapiens) (P54646 whole entry, looked up): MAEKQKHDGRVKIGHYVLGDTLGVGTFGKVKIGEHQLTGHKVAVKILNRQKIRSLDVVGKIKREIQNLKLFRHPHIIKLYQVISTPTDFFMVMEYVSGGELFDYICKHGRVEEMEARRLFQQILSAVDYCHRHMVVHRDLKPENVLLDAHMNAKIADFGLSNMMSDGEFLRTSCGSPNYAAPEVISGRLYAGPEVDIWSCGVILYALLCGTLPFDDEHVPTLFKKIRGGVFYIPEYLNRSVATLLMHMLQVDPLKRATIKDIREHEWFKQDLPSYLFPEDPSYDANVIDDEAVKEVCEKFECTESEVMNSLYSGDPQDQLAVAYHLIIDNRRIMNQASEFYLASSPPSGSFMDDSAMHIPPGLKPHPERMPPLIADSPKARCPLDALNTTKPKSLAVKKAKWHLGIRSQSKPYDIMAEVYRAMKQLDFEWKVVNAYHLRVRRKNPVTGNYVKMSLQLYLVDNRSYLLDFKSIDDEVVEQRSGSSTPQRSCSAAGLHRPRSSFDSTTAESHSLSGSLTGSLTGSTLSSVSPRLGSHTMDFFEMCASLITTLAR

Row | SMILES | inhibition [1] | inhibition [2] | inhibition [3] | inhibition [4] | inhibition [5] | inhibition [6] | inhibition [7] | inhibition [8] | inhibition [9] | inhibition [10] | inhibition [11] | inhibition [12] | inhibition [13] | inhibition [14] | inhibition [15] | inhibition [16] | inhibition [17] | inhibition [18] | inhibition [19] | inhibition [20]
1 | Cn1c(-c2nonc2N)nc2cnccc21 | 4.41% | 0.78% | 4.88% | 2.34% | 5.84% | 3.19% | 6.4% | 0.12% | 0.97% | 3.13% | 1.59% | 2.9% | 4.76% | 2.54% | 2.02% | 1.55% | 2.48% | 2.16% | 3.21% | 2.36%
2 | COc1ccc(Nc2ncc(-c3ccccc3)o2)cc1OC | 14.5% | 18.2% | 61.5% | 1.32% | 11.5% | 0.9% | 12.8% | 0.37% | 1.51% | 1.79% | 4.71% | 0.93% | 8.26% | -0.62% | 1.46% | -0.04% | 50.5% | -0.14% | 2.24% | 1.44%
3 | CN1CCC(n2cnc(-c3ccc(F)cc3)c2-c2ccnc(NCCO)n2)CC1 | 3.88% | 1.51% | 0.83% | 1.04% | 3.71% | 2.24% | 6.29% | -1.1% | -1.38% | 8.05% | 3.86% | 1.32% | 3.99% | -3.49% | -5.99% | 1.6% | 6.89% | 4.1% | 5.51% | 4.37%
4 | CC1=C(C(=O)Nc2ccc3[nH]ncc3c2)C(c2ccc(F)cc2)N=C(c2ccc(C(F)(F)F)nc2)N1 (stereo not given) | 4.16% | 2.72% | -3.57% | 1.01% | 3.19% | 0.18% | 5.63% | 0.25% | 1.37% | 0.55% | 2.04% | 0.67% | 3.6% | 0.82% | 1.17% | 0.19% | 3.03% | 1.5% | 2.24% | 0.86%
5 | CCS(=O)(=O)c1ccc(OC)c(Nc2ncc(-c3cccc(F)c3)o2)c1 | 5.58% | 0.71% | 12.5% | 1.15% | -0.68% | 1.63% | 3.22% | 0.89% | 2.56% | 2.75% | 5.43% | 4.73% | 10.6% | -0.92% | 1.07% | 3.94% | 12.9% | 2.75% | 4.65% | 7.21%
6 | COC(=O)Nc1nc2cc(Oc3ccc(NC(=O)Nc4ccccc4)cc3)ccc2[nH]1 | 0.9% | -0.53% | -0.72% | -0.86% | 0.34% | 0.79% | 2.06% | 0.99% | -1.18% | 2.23% | 1.94% | 1.6% | 1.54% | -1.32% | -2.54% | -0.71% | 3.92% | 1.94% | 3.46% | 3.21%
7 | COc1ccc(-c2nn3ncccc3c2-c2ccnc(Nc3ccc(F)c(F)c3)n2)cc1 | 6.49% | 3.92% | 5.51% | 3.95% | 7.79% | 5.66% | 7.14% | -0.12% | 1.91% | 3.21% | 4.43% | 3.14% | 7.4% | -3.18% | -4.79% | 3.76% | 8.64% | 6.74% | 7.89% | 4.63%
